Experimental findings from paper PMC5540273 (PLoS ONE, 2017) are described below.

Conditions in all cases: concentration: 1 μM, replicates: in singlicate; n = 1
The subject of test [1] is MTOR.
The subject of test [2] is MUSK.
Test [3] relates to MYLK2.
Test [4] deals with MYLK4.
For test [5], the system named is MYLK.
Test [6] concerns MYO3A.
The subject of test [7] is MYO3B.
Test [8] deals with T1, NDR1.
T1 construct: gene STK38

In test [9] the test system is NDR2.
The test system of test [10] is NEK10.
Test [11] deals with NEK11.
The test system of test [12] is NEK1.
The test system of test [13] is NEK2.
The subject of test [14] is NEK3.
Test [15] relates to NEK4.
Test [16] deals with NEK5.
Test [17] deals with NEK6.
The test system of test [18] is NEK7.
Test [19] has as its system NEK9.
For test [20], the system named is T2, NIK.
T2 construct: gene MAP3K14

Molecules are shown by their SMILES.
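Further: KINOMEscan kinase panel screen.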

Regarding `COc1cccc(CC(=O)N2CCc3cc(-c4cn(C)c5ncnc(N)c45)ccc32)c1` [GSK2608899], the “%Inh” value in test [1] worked out at 8%; in test [2], 27%; in [3], 64%; in test [4] it was 7%; in test [5], 20%; in test [6] it was 38%. Besides, the “%Inh” value in test [7] is given as 18%; in test [8], 22%; in test [9] it was 0%; in test [10], 7%; in test [11], 49%; in [12] it was 21%. Further, the “%Inh” value is listed as 74% in test [13]; 4% in test [14]; 44% in test [15]; 24% in test [16]; 18% in test [17]; 11% in test [18]. Moreover, the “%Inh” value amounted to 25% in [19] and 0% in test [20].

Consider `CN(c1ccc(NC(=O)N2CCN(CCCN3CCOCC3)CC2)cc1)c1ccnc(Nc2ccc(CS(C)(=O)=O)cc2)n1.Cl` [GW830899], for which the “%Inh” value stood at 0% in test [1]; 12% in test [2]; 9% in test [3]; 1% in test [4]; 0% in test [5]; 0% in [6]. For the same molecule, the “%Inh” value was 0% in test [7]; 3% in test [8]; 0% in test [9]; 0% in [10]; 0% in test [11]; 0% in test [12]. Further, the “%Inh” value in [13] is on record as 14%; in [14], 9%; in [15] it was 0%; in [16], 3%; in test [17], 14%; in test [18] it was 0%. Further, the “%Inh” value in [19] and in [20] was 0% each time.

Regarding `COC(=O)Nc1nc2ccc(Oc3ccc(NC(=O)Nc4cc(C(F)(F)F)ccc4F)cc3)cc2[nH]1.Cl` [GW654607], the “%Inh” value in test [1] worked out at 34%; in [2], 99.6%; in test [3], 33%; in [4], 0%; in test [5] it was 10%; in [6] it was 0%. The “%Inh” value in [7] is 0%; in [8], 29%; in test [9], 0%; in test [10], 21%; in [11], 0%; in test [12], 0%. Besides, the “%Inh” value in test [13] is listed as 0%; in test [14] it was 0%; in test [15], 0%; in test [16], 13%; in test [17] it was 0%; in [18], 19%. The “%Inh” value in test [19] stood at 57%; in test [20], 60%.

As for `Cn1cc(-c2ccc3c(c2)CCN3C(=O)Cc2cc(F)cc(C(F)(F)F)c2)c2c(N)ncnc21` [GSK2635225], the “%Inh” value in test [1] stood at 35%; in test [2], 28%; in [3] it was 27%; in [4], 1%; in [5] it was 12%; in test [6], 42%. Also, the “%Inh” value turned out to be 0% in [7]; 25% in test [8]; 13% in test [9]; 6% in test [10]; 8% in [11]; 9% in test [12]. In addition, the “%Inh” value was 18% in [13]; 0% in test [14]; 13% in test [15]; 0% in [16]; 6% in test [17]; 0% in test [18]. Further, the “%Inh” value in [19] is recorded as 25%; in test [20], 15%.

With `Fc1cc(Cl)ccc1Nc1ccnc2cc(-c3ccc(CN4CCOCC4)o3)ccc12` [GW560109], the “%Inh” value in [1] is listed as 1%; in [2], 0%; in test [3] it was 8%; in [4], 1%; in test [5], 47%; in test [6] it was 0%. In addition, the “%Inh” value in test [7] stood at 1%; in test [8] it was 0%; in test [9], 0%; in [10], 0%; in [11], 0%; in test [12] it was 0%. Further, the “%Inh” value was found to be 13% in [13]; 0% in [14]; 15% in test [15]; 1% in [16]; 0% in test [17]; 3% in test [18]. The “%Inh” value stood at 0% in test [19] and 4% in test [20].

`Cc1ccc(NC(=O)c2ccnc(N3CCCCC3)c2)cc1-c1ccc(C(=O)NCC2CC2)cc1` [GW775610]: the “%Inh” value in test [1] stood at 9%; in test [2], 0%; in test [3], 15%; in test [4], 0%; in test [5], 0%; in test [6] it was 0%. For the same molecule, the “%Inh” value in test [7] was determined as 3%; in test [8], 0%; in test [9] it was 5%; in test [10] it was 0%; in test [11], 0%; in test [12], 0%. Besides, the “%Inh” value is 0% in test [13]; 4% in test [14]; 0% in test [15]; 0% in test [16]; 0% in test [17]; 8% in test [18]. Moreover, the “%Inh” value in test [19] was determined as 20%; in test [20], 15%.

With `Cc1ccc(Nc2ccnc(Nc3ccc(C)c(F)c3)n2)cc1O.Cl` [GW582868], the “%Inh” value in test [1] stood at 15%; in test [2], 12%; in [3], 0%; in test [4] it was 29%; in [5] it was 9%; in test [6], 2%. For the same molecule, the “%Inh” value is 0% in test [7]; 0% in test [8]; 0% in test [9]; 0% in test [10]; 3% in test [11]; 0% in test [12]. In addition, the “%Inh” value in test [13] is recorded as 1%; in test [14] it was 10%; in [15], 7%; in test [16], 4%; in test [17], 0%; in [18], 0%. The results for the “%Inh” value in test [19] and in [20] were 0% and 10%, respectively.

On to `CN(C)CCNS(=O)(=O)c1ccc(-c2ccnc3[nH]ccc23)cc1` [GSK977620], for which the “%Inh” value in test [1] was 17%; in test [2] it was 23%; in test [3], 35%; in [4], 99.5%; in test [5], 28%; in [6], 0%. For the same molecule, the “%Inh” value in [7] is 0%; in test [8], 29%; in test [9], 15%; in [10], 17%; in test [11], 0%; in test [12], 99.8%. The “%Inh” value was determined as 0% in test [13]; 0% in test [14]; 4% in test [15]; 1% in test [16]; 1% in test [17]; 0% in [18]. In addition, the “%Inh” value in test [19] and in test [20] was 0% each time.

Take `CS(=O)(=O)c1cccc(CNc2nc(Nc3ccc4c(c3)CCC(=O)N4)ncc2C(F)(F)F)c1`: the “%Inh” value turned out to be 62% in test [1]; 12% in [2]; 16% in test [3]; 0% in [4]; 7% in test [5]; 0% in [6]. In addition, the “%Inh” value is 0% in test [7]; 58% in test [8]; 0% in test [9]; 0% in test [10]; 0% in test [11]; 0% in test [12]. In addition, the “%Inh” value is 0% in [13]; 37% in test [14]; 0% in test [15]; 28% in [16]; 6% in [17]; 0% in test [18]. Besides, the “%Inh” value in [19] and in test [20] was 0% in each case.

Take `Cc1ccc(-c2ccc3occ(-c4ccc(S(C)=O)cc4)c3c2)nn1` (centres unmarked): the “%Inh” value was 17% in [1]; 3% in test [2]; 11% in [3]; 0% in [4]; 0% in [5]; 0% in test [6]. Besides, the “%Inh” value was 1% in test [7]; 2% in [8]; 15% in test [9]; 25% in test [10]; 0% in [11]; 0% in test [12]. Further, the “%Inh” value in [13] stood at 0%; in [14], 30%; in [15] it was 0%; in [16], 0%; in test [17], 0%; in test [18], 0%. Besides, the “%Inh” value in test [19] and in [20] was 0% in each case.
